Results on 22 molecules are retold here after PubChem BioAssay (EPA / NIEHS).

Inconclusive results are not listed. More than one record can exist for a structure, and the calls need not agree. The source made the active and inactive calls. Rule for the calls, unless noted: active = hit-call score of the fitted dose curve at least 0.9, where 1 is the maximum; inactive = score below 0.9.

Read-out in assay [1]: Monocyte Chemoattractant Protein-1 (MCP1), CCL2 (gene 6347)
Put plainly: BSK_SAg_MCP1: BioMAP Diversity Plus: SAg Assay for Monocyte Chemoattractant Protein-1 (MCP1) Biomarker Activity (AID 2283090). The following applies: primary human HUVEC with PBMC; actives raise or lower the signal. A digest of the protocol: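 MCP-1 levels in the endothelial–PBMC SAg co-culture were quantified by ELISA at 24 h post-dosing; both increases and decreases versus DMSO scored. Cytotoxicity monitored by SRB total protein in parallel cultures.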

Read-out in assay [2]: E-selectin (Homo sapiens) (UniProt P16581)
Briefly: BSK_SAg_Eselectin: BioMAP Diversity Plus: SAg Assay for Eselectin Biomarker Activity (AID 2283091). The note with it: primary human HUVEC with PBMC; actives raise or lower the signal. A digest of the protocol:
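Endpoint values derive from bidirectional fitting relative to DMSO, using ELISA-measured E-selectin in a human vascular co-culture (umbilical vein endothelium plus PBMC) sampled 24 h after dosing.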

Assay [3] is described as follows: BSK_SAg_PBMCCytotoxicity: PBMC Cytotoxicity Assessment in the BioMAP Diversity Plus: SAg Assay (AID 2283093).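 For AC50: PBMC superantigen activated with SEB plus TSST-1 one hour after compound addition.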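 Note: PBMC viability measured as Alamar Blue reduction fluorescence at 546/580 nm; fitted both ways against DMSO so a hit may be loss or gain of signal.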 The note with it: primary human HUVEC with PBMC. Put shortly: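 HUVEC/PBMC co-culture; PBMC exposed to chemical 1 h before SEB and TSST-1 activation (20 ng/mL each), incubated 90 h, then Alamar Blue 6 h, fluorescence 546/580 nm. Bidirectional fit versus DMSO baseline.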

Read-out in assay [4]: Interleukin-8 (IL8), CXCL8 (gene 3576)
Briefly: BSK_SAg_IL8: BioMAP Diversity Plus: SAg Assay for Interleukin-8 (IL8) Biomarker Activity (AID 2283094). The note with it: primary human HUVEC with PBMC; actives raise or lower the signal. A digest of the protocol: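 Human umbilical vein endothelial cells co-cultured with peripheral blood mononuclear cells; IL-8 measured by ELISA 24 h after chemical dosing. Bidirectional concentration-response fitting used DMSO as negative control and activity baseline.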

Assay [5] can be described thus: BSK_SAg_Proliferation: Cell Proliferation Assessment in the BioMAP Diversity Plus: SAg Assay (AID 2283095).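 Note: relative cell number as total protein by SRB absorbance in sub-confluent culture.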 The note with it: primary human HUVEC with PBMC. A digest of the protocol:
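Human umbilical vein endothelial cells co-cultured with peripheral blood mononuclear cells; total protein measured by sulforhodamine B staining (0.1% SRB after 10% TCA fixation), absorbance at 560 nm, at 96 h. Bidirectional fit against DMSO baseline.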

A short description of assay [6]: BSK_SAg_SRB: Viability Assessment in the BioMAP Diversity Plus: SAg Assay (AID 2283096).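 Note: cells read one day after compound addition; hits may be either gain or loss of signal compared with DMSO.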 The following applies: primary human HUVEC with PBMC. A digest of the protocol:
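Human umbilical vein endothelial cells co-cultured with PBMC, read 24 h after compound dosing. Total protein measured by sulforhodamine B staining (0.1% SRB after 10% TCA fixation, absorbance 560 nm); bidirectional fit versus DMSO baseline.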

Read-out in assay [7]: Monokine induced gamma interferon (MIG), CXCL9 (gene 4283)
Briefly: BSK_SAg_MIG: BioMAP Diversity Plus: SAg Assay for Monokine induced gamma interferon (MIG) Biomarker Activity (AID 2283092). The following applies: primary human HUVEC with PBMC; actives raise or lower the signal. A digest of the protocol: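 Endothelial cells and PBMC were co-cultured, exposed to test chemicals, and sampled 24 h later. MIG was measured by ELISA, and responses were fitted in both directions relative to DMSO.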

For assay [8], the target named is human CYP1A1, CYP1A1 (gene 1543) (UniProt P04798). Briefly: NVS_ADME_hCYP1A1: NovaScreen (NVS) CYP450-related Enzyme Activity (ADME) Assay for human CYP1A1 (AID 2283100; active = hit-call score of the fitted dose curve at least 0.9, where 1 is the maximum). A digest of the protocol:
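Inhibition of recombinant CYP1A1 turnover was assessed fluorometrically in a biochemical format 1 h after compound exposure. Testing began at 10 uM in duplicate and progressed to concentration series reaching 20 uM, with on-plate positive and negative controls.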

In assay [9] the target is Cytochrome P450 2C19 (Homo sapiens) (UniProt P33261). Briefly: NVS_ADME_hCYP2C19: NovaScreen (NVS) CYP450-related Enzyme Activity (ADME) Assay for human CYP2C19 (AID 2283113; active = hit-call score of the fitted dose curve at least 0.9, where 1 is the maximum;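 for AC50: potency for inhibition seen as loss of fluorescent signal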). A digest of the protocol: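 Biochemical CYP2C19 inhibition screen: insect-cell recombinant protein plus fluorescent substrate, 1 h, fluorescence intensity. Acetonitrile defined baseline activity. Single 10 uM concentration in duplicate, with concentration-response follow-up for actives.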

Assay [10] has as its target human CYP19A1, CYP19A1 (gene 1588) (UniProt P11511). Put plainly: NVS_ADME_hCYP19A1: NovaScreen (NVS) CYP450-related Enzyme Activity (ADME) Assay for human CYP19A1 (AID 2283098; active = hit-call score of the fitted dose curve at least 0.9, where 1 is the maximum;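 for AC50: potency for inhibitors seen as loss of fluorescent enzyme signal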). A digest of the protocol: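 Recombinant enzyme in a cell-free format, read 0.5 h after dosing by fluorescence from a fluorogenic substrate. Loss of signal was fitted against acetonitrile as baseline. Primary screen in duplicate at 10 uM, actives then tested in concentration series.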

Assay [11] deals with human CYP2B6, CYP2B6 (gene 1555) (UniProt P20813). Put plainly: NVS_ADME_hCYP2B6: NovaScreen (NVS) CYP450-related Enzyme Activity (ADME) Assay for human CYP2B6 (AID 2283101; active = hit-call score of the fitted dose curve at least 0.9, where 1 is the maximum). Put shortly: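 Cell-free recombinant enzyme assay with a fluorogenic substrate; fluorescence intensity read 1 hour after dosing. Loss of signal relative to acetonitrile negative control indicates inhibition. Primary screen run in duplicate at 10 uM, actives then tested in concentration series.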
Sequence of human CYP2B6, CYP2B6 (gene 1555) (P20813 whole entry, looked up): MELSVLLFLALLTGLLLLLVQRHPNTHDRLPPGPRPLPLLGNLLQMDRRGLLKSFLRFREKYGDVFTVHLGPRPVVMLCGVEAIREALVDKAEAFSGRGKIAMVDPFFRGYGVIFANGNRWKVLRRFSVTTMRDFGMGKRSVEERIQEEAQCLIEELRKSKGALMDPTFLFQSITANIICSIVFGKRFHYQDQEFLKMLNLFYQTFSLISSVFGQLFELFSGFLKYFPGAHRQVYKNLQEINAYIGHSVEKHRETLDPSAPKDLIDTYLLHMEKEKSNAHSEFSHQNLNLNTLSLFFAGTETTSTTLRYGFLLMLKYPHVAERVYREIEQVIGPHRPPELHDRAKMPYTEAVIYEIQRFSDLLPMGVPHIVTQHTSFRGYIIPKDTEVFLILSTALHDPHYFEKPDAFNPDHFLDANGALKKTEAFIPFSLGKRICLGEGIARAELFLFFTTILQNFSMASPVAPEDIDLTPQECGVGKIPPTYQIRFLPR

Assay [12] concerns the target human CYP2A6, CYP2A6 (gene 1548) (UniProt P11509). Put plainly: NVS_ADME_hCYP2A6: NovaScreen (NVS) CYP450-related Enzyme Activity (ADME) Assay for human CYP2A6 (AID 2283099; active = hit-call score of the fitted dose curve at least 0.9, where 1 is the maximum). A digest of the protocol: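 Loss of fluorescence signal relative to acetonitrile vehicle reported CYP2A6 inhibition in a cell-free system using insect-cell-derived enzyme. Readings were taken at 0.5 h; top concentration in follow-up dose series was 20 uM.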

The target of assay [13] is human CYP1A2, CYP1A2 (gene 1544) (UniProt P05177). Put plainly: NVS_ADME_hCYP1A2: NovaScreen (NVS) CYP450-related Enzyme Activity (ADME) Assay for human CYP1A2 (AID 2283102; active = hit-call score of the fitted dose curve at least 0.9, where 1 is the maximum;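 note: potency for inhibition since loss of fluorescence marks reduced CYP1A2 activity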). Put shortly: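 Inhibition scored as decrease in fluorescent product versus acetonitrile negative control. Enzyme: insect-cell recombinant human CYP1A2, substrate-specific, cell-free. Reading at 0.5 h; 10 uM duplicate initial screen with positive and negative controls on every plate.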
Sequence of human CYP1A2, CYP1A2 (gene 1544) (P05177 whole entry, looked up): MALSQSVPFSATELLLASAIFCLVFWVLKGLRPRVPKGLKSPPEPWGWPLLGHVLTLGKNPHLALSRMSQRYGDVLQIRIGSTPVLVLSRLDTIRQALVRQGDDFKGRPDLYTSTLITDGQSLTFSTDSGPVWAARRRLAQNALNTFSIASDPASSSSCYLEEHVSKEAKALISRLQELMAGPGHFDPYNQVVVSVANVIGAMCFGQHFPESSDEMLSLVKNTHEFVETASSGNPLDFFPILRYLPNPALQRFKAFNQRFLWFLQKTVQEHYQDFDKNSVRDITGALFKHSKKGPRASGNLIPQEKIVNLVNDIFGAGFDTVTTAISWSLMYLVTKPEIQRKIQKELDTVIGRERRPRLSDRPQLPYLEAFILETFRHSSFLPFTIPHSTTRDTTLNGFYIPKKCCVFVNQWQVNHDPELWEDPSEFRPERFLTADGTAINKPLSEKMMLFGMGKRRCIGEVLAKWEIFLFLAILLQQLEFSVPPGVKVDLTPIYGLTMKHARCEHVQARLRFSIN

In assay [14] the target is human CYP2C9, CYP2C9 (gene 1559) (UniProt P11712). Briefly: NVS_ADME_hCYP2C9: NovaScreen (NVS) CYP450-related Enzyme Activity (ADME) Assay for human CYP2C9 (AID 2283108; active = hit-call score of the fitted dose curve at least 0.9, where 1 is the maximum). A digest of the protocol:
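Recombinant human CYP2C9 expressed in SF9 cells, fluorogenic substrate, fluorescence read 0.75 h after dosing. Chemicals first run in duplicate at 10 uM, with actives followed in concentration series; loss of signal versus acetonitrile baseline.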

Assay [15] has as its target human CYP4F12, CYP4F12 (gene 66002) (UniProt Q9HCS2). Briefly: NVS_ADME_hCYP4F12: NovaScreen (NVS) CYP450-related Enzyme Activity (ADME) Assay for human CYP4F12 (AID 2283111; active = hit-call score of the fitted dose curve at least 0.9, where 1 is the maximum). Put shortly:
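Cell-free fluorescence assay of recombinant human CYP4F12 activity on a specific substrate, read 0.5 h after dosing. Primary screen in duplicate at 10 uM, then concentration series for actives; loss of signal fitted against acetonitrile negative control.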

Assay [16] deals with rat CYP2A1, Cyp2a1 (gene 24894) (UniProt P11711). Put plainly: NVS_ADME_rCYP2A1: NovaScreen (NVS) CYP450-related Enzyme Activity (ADME) Assay for rat CYP2A1 (AID 2283114). Put shortly: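 Recombinant rat CYP2A1, cell-free, fluorogenic substrate turnover read by fluorescence intensity 0.75 h after dosing. Primary screen at 10 uM in duplicate; actives rerun as concentration-response up to 20 uM; loss of signal versus acetonitrile control.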
Sequence of rat CYP2A1, Cyp2a1 (gene 24894) (P11711 whole entry, looked up): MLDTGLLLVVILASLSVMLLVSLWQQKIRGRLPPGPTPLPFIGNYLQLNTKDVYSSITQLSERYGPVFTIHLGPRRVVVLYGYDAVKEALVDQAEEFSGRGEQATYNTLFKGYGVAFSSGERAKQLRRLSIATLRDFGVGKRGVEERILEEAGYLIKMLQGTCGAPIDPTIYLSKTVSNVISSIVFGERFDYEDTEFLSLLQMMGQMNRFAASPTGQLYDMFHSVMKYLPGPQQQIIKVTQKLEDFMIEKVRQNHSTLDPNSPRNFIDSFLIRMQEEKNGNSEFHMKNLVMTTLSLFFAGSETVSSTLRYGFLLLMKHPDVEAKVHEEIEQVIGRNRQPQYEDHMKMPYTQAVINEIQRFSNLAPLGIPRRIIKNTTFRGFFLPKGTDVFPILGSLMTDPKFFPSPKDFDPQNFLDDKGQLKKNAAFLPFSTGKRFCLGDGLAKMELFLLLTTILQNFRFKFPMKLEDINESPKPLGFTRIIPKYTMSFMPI

Sequence of E-selectin (Homo sapiens) (P16581 whole entry, looked up): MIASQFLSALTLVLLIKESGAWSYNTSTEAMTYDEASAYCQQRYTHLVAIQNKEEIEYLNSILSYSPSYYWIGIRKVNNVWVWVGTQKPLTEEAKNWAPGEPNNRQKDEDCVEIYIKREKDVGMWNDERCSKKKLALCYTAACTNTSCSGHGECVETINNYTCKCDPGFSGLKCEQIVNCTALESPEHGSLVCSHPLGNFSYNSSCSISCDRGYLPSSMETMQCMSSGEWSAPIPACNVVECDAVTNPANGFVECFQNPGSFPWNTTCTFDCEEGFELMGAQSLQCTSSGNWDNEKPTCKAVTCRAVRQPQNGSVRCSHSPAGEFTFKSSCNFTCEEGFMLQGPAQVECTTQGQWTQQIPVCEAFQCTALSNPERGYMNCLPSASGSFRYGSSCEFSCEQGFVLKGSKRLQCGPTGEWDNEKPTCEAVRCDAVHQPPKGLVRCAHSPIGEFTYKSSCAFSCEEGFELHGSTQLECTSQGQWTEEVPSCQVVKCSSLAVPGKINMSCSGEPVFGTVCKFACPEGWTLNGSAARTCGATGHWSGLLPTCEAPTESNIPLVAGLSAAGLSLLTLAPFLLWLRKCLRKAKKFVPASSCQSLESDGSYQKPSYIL
Sequence of human CYP19A1, CYP19A1 (gene 1588) (P11511 whole entry, looked up): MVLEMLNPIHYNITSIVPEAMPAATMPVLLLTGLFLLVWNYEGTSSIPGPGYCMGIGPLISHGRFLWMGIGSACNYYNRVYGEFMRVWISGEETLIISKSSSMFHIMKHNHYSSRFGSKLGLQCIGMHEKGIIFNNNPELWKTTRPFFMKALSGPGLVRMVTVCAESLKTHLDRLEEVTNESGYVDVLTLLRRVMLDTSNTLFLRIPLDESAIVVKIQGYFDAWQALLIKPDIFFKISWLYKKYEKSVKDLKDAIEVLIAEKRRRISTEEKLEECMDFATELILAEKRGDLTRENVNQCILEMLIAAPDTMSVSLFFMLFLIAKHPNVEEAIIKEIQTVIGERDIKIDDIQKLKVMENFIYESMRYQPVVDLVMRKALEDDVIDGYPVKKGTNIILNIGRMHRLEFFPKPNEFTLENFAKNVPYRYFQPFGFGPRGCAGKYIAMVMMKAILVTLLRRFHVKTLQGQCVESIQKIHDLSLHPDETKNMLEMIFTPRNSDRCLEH
Sequence of human CYP2C9, CYP2C9 (gene 1559) (P11712 whole entry, looked up): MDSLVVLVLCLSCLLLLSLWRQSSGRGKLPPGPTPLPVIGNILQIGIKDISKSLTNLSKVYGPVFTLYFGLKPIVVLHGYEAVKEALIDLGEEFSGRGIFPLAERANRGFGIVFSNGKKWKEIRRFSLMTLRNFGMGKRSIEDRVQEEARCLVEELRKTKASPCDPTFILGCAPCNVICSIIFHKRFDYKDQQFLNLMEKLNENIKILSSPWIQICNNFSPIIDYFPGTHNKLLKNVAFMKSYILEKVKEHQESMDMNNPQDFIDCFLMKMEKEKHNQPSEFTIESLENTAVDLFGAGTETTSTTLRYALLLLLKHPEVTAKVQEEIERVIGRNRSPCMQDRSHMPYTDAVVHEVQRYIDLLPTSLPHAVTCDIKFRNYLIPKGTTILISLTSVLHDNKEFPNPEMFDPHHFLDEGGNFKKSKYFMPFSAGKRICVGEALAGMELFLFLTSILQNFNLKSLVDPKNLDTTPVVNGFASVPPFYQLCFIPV
Sequence of human CYP2A6, CYP2A6 (gene 1548) (P11509 whole entry, looked up): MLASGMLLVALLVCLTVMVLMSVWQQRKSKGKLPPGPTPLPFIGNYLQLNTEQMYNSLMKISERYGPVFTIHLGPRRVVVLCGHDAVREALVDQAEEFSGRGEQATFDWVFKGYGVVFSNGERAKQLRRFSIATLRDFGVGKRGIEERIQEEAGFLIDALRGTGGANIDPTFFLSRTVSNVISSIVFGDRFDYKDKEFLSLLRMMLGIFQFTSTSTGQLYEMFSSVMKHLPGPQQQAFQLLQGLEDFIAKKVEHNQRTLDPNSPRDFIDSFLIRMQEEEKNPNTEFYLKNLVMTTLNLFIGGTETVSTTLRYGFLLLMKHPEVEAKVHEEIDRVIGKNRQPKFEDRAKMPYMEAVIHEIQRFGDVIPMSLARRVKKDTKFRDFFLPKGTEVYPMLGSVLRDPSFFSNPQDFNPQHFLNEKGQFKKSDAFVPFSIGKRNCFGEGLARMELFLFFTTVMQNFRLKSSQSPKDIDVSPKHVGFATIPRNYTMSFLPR
Sequence of human CYP1A1, CYP1A1 (gene 1543) (P04798 whole entry, looked up): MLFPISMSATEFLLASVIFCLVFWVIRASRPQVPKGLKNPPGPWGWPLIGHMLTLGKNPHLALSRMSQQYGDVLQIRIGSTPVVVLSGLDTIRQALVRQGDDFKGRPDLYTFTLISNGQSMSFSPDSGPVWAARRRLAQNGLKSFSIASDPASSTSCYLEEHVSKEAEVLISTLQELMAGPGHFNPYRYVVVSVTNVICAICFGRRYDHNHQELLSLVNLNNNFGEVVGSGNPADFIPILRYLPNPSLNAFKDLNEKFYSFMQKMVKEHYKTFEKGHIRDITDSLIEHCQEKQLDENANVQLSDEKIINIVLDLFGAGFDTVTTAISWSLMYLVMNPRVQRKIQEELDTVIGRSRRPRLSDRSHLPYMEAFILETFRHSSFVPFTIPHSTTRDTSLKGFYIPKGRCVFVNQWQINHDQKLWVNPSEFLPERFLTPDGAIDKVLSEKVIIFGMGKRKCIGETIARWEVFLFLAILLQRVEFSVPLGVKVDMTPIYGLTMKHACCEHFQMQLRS
Sequence of human CYP4F12, CYP4F12 (gene 66002) (Q9HCS2 whole entry, looked up): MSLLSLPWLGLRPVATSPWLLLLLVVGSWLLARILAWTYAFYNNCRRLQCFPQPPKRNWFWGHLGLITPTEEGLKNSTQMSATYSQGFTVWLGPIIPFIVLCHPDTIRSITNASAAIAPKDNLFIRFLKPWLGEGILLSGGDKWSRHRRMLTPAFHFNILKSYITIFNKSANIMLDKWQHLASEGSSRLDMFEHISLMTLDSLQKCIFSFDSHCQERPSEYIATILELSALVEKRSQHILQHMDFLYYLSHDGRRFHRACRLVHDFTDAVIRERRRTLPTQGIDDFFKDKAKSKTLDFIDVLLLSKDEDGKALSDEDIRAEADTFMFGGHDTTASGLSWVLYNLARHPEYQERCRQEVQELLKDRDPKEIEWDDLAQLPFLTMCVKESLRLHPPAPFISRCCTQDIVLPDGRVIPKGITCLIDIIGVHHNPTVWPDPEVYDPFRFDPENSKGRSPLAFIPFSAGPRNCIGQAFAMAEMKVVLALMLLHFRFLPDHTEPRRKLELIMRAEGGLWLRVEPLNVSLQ

As usually defined, the AC50 is the concentration giving half of the maximal activity seen. For the molecule `CCCCC(CC)COP(=O)(Oc1ccccc1)Oc1ccccc1` (stereo not drawn), the outcome in assay [1] and in assay [6] was inactive. Moreover, the AC50 in [2] was 20 µM (active); in assay [3] it was 20 µM (active); in assay [4], 7.9 µM (active); in [5], 20 µM (active).

Turning to `COC(=O)C(F)(F)C(F)(F)OC(F)(C(F)(F)F)C(F)(F)OC(F)=C(F)F` (stereo not drawn), the outcome in assay [1], in assay [2], in assay [3], in assay [4], in [5] and in [6] was inactive.

In the case of `ClC(Cl)=C(c1ccc(Cl)cc1)c1ccccc1Cl`, the AC50 is 25.9 µM (active) in assay [1]; 20 µM (active) in assay [2]; 10.9 µM (active) in [3]; 20 µM (active) in assay [4]; 6.98 µM (active) in [5]; 30.3 µM (active) in assay [6].

Consider `CCOP(=S)(OCC)SCSCC`, for which the result in [1], in assay [2], in assay [7], in [3], in [5] and in assay [6] was inactive. In addition, the AC50 in assay [8] is 4.19 µM (active); in assay [9], 9.32 µM (active).

On to `CC(C)(C)c1ccc(O)cc1`, for which the result in assay [1], in assay [2], in assay [7], in assay [4], in assay [5] and in [6] was inactive.

Regarding `CCCCCCCc1ccc(O)cc1`, the AC50 is 36 µM (active) in assay [1]; 31.6 µM (active) in assay [2]; 27.5 µM (active) in assay [3]; 33.1 µM (active) in assay [4]; 18.8 µM (active) in [5]; 37.1 µM (active) in assay [6]. Also, in assay [10], the AC50 was 5.15 µM (active). For the same molecule, the molecule was called inactive in [10] and in assay [9].

Take `CCCN(CCC)c1c([N+](=O)[O-])cc(C(C)C)cc1[N+](=O)[O-]`: the AC50 in [1] is 37.1 µM (active); in assay [2], 30.3 µM (active); in [3], 13.9 µM (active); in assay [4], 32.4 µM (active); in assay [5], 14.7 µM (active); in [6], 29.5 µM (active).

In the case of `CC(Cl)(Cl)C(=O)O`, the result in assay [1], in assay [2], in assay [3], in assay [4], in [5] and in assay [6] was inactive.

Turning to `CCOc1ccc(C(C)(C)COCc2cccc(Oc3ccccc3)c2)cc1`, the result in [1], in [2], in assay [7], in assay [3], in assay [6] and in assay [10] was inactive. For the same molecule, the AC50 in assay [5] is 20 µM (active).

`ClC1=C(Cl)C2(Cl)C3C(Cl)C(Cl)CC3C1(Cl)C2(Cl)Cl` (stereo not drawn): the AC50 in assay [1] was 33.6 µM (active); in assay [2], 32.3 µM (active); in [3], 13.8 µM (active); in assay [4] it was 34.7 µM (active); in [5], 7.61 µM (active); in [6] it was 31.1 µM (active). In addition, the AC50 in [11] was 5.2 µM (active); in [9] it was 6.11 µM (active).

In the case of `CC(O)C(F)(F)C(F)(F)F` (stereo not drawn), the result in assay [1], in [2], in assay [3], in assay [4], in assay [5] and in [6] was inactive.

With `Cc1ccc(N)cc1N`, the outcome in [1], in assay [2], in [7], in assay [3], in assay [5] and in [6] was inactive. In addition, the molecule was called inactive in [12].

With `Nc1ccc(Cl)cc1`, the result in assay [1], in assay [2], in [3], in assay [4], in assay [5] and in assay [6] was inactive.

`c1cc2c3c(cccc3c1)CC2`: the outcome in assay [1], in assay [2], in assay [3], in assay [4], in assay [5] and in assay [6] was inactive.

`c1ccc2c(c1)Nc1ccccc1S2`: the outcome in assay [1], in assay [2], in assay [7] and in assay [6] was inactive. Moreover, the AC50 in assay [3] was 2.19 µM (active); in [5], 20 µM (active); in [13], 1.45 µM (active); in [14], 6.5 µM (active); in [9], 6.45 µM (active).

On to `Cc1ccc([N+](=O)[O-])cc1C`, for which the outcome in assay [1], in assay [2], in assay [3], in assay [4], in [5] and in assay [6] was inactive. In assay [10], the outcome was inactive. In assay [9], the AC50 is 2.77 µM (active).

For the molecule `COP(=O)(CCC(=O)NCO)OC`, the outcome in [1], in [2], in [7], in assay [3], in assay [5] and in assay [6] was inactive.

Take `OCC1CO1` (stereo not drawn): the result in assay [1], in assay [7], in assay [3], in [4], in [5] and in assay [6] was inactive.

On to `O=[N+]([O-])c1ccccc1`, for which the result in assay [1], in [2], in [3], in assay [4], in assay [5] and in assay [6] was inactive. Further, the molecule was called inactive in [15].

Regarding `O=C(O)C=CC(F)(C(F)(F)F)C(F)(F)F`, the outcome in assay [1], in [2], in assay [3], in assay [5] and in assay [6] was inactive.

Consider `CO/N=C(/C(=O)OC)c1ccccc1COc1ccccc1C`, for which the AC50 is 9.98 µM (active) in assay [13], 6.5 µM (active) in assay [14], 2.85 µM (active) in assay [9] and 4.24 µM (active) in assay [16].

Regarding `COP(=O)(O)OC`, the outcome in assay [1], in [3], in [5] and in assay [6] was inactive. Further, in assay [2], the AC50 was 0.0643 µM (active).
